In PubChem BioAssay (Tox21) one finds outcome, Potency and max activation data, which are given here for 31 molecules.

Experiment [1] addresses Thyrotropin-releasing hormone receptor (Homo sapiens) (UniProt P34981). Put plainly: qHTS assay to identify small molecule agonists of the thyrotropin-releasing hormone receptor (TRHR) signaling pathway (AID 1346891; calls by dose curve; also: series mostly up to about 58 µM). An outline of the steps: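 TRHR-expressing HEK293 cells were plated 18 h at 37 °C/5% CO2, loaded with calcium dye 2 h at 37 °C, then given compound in DMSO; fluorescence was read kinetically for 3 min at 1 s intervals.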

Experiment [2] in a line: Human pregnane X receptor (PXR) small molecule agonists, qHTS cell viability counter screen (AID 1346977). Also: nearly all actives have a fitted effect of over 50% in size. An outline of the steps:
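PXR-Luc HepG2 cells in medium with 5% charcoal-stripped FBS were pre-incubated 5hr, then exposed to compounds for 24hr at 37C. Viability was read in the same wells by CellTiter-Fluor fluorescence, reagent added after 23hr with a 1hr incubation.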
(In general: qHTS replaces the single test concentration by a dilution series.)

The nature of experiment [3]: Caspase-3/7 induction in CHO-K1 cells by small molecules, qHTS cell viability counter screen (AID 1346979). Also: nearly all actives have a fitted effect of over 35% in size. Also: potency is read from the fitted curve at half-maximal effect. An outline of the steps: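 Wild-type CHO-K1 cells were seeded at 1,500 per well, rested 5hr at 37 C, then exposed to compounds in DMSO. After 16hr, CellTiter-Fluor reagent was added and fluorescence read 1hr later as the viability measure.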
Experiment [4] can be described thus: Caspase-3/7 induction in CHO-K1 cells by small molecules, qHTS assay (AID 1346980). Also: nearly all actives have a fitted effect of over 15% in size. The essentials: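 Wild-type CHO-K1 cells exposed to compounds for 17hr at 37 C, 5% CO2. Caspase-3/7 activity then measured by Caspase-Glo 3/7 luminescence after 30min at room temperature.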
Experiment [5] in a line: Caspase-3/7 induction in HepG2 cells by small molecules, qHTS cell viability counter screen (AID 1346981). Also: series mostly up to about 92 µM; nearly all actives have a fitted effect of over 30% in size. The essentials:
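Wild-type HepG2 cells, 2,000/well, settled 5 hr at 37 C, 5% CO2 before compound addition. Viability read by CellTiter-Fluor fluorescence, reagent added after 16 hr compound exposure, then 1 hr at 37C, in the same wells as the caspase read.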

In experiment [6] the target is Nuclear receptor subfamily 1 group I member 2 (Homo sapiens) (UniProt O75469). The experiment in a line: Human pregnane X receptor (PXR) small molecule agonists, qHTS assay (AID 1346982). Also: nearly all actives have a fitted effect of over 35% in size. Also: potency is read from the fitted curve at half-maximal effect. The essentials:
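PXR-Luc HepG2 reporter cells (CYP3A4-driven luciferase) in 5% charcoal-stripped FBS medium, plated 5 h before compound addition, then treated 24 h at 37C. Luciferase read by ONE-Glo luminescence after 30 min at room temperature.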

Experiment [7] in a line: Caspase-3/7 induction in HepG2 cells by small molecules, qHTS assay (AID 1346978). Also: nearly all actives have a fitted effect of over 15% in size. An outline of the steps: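 Wild-type HepG2 cells, 2,000/well, settled 5 hr at 37 C and 5% CO2, then compound-treated for 17 hr; caspase-3/7 activity read by luminescent Caspase-Glo 3/7 after 30 min at room temperature.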
In experiment [8] the target is Nuclear receptor subfamily 1 group I member 2 (Rattus norvegicus) (UniProt Q9R1A7). The experiment in a line: Rat pregnane X receptor (rPXR) activation by small molecules, qHTS assay (AID 1346983). Also: nearly all actives have a fitted effect of over 20% in size. The conditions noted are these: rPXR luciferase reporter cells, One-Glo luminescence, 24 h; max activation: active compounds read high. The essentials:
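Cell-based rPXR activation assay: rPXR cells, 2,000 per well, rested 5hr at 37 C, then exposed to compounds in DMSO for 24 hr at 37 C. Luciferase activity read by One-Glo luminescence after 30 min at room temperature.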

The target in experiment [9] is Nuclear receptor subfamily 1 group I member 2 (Homo sapiens) (UniProt O75469). The experiment in a line: Human pregnane X receptor (PXR) activation by small molecules, qHTS assay (AID 1346985). Also: nearly all actives have a fitted effect of over 40% in size. An outline of the steps:
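DPX-2 cells (HepG2 co-transfected with a PXR response element and a CYP3A4-promoter luciferase construct) were seeded at 2,000 per well, rested 5 hr at 37C, then exposed to DMSO-dissolved compounds for 24 hr. Activation was read as luciferase luminescence.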

The target is the same in experiment [10]. Put plainly: CYP3A4 induction through human pregnane X receptor (PXR) by small molecules, qHTS assay (AID 1346984). Also: nearly all actives have a fitted effect of over 40% in size. Also: potency is read from the fitted curve at half-maximal effect. The essentials: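 DPX-2 HepG2 cells carrying a PXR response element and CYP3A4-promoter luciferase construct, treated with compounds 24 hr at 37C. Then P450-Glo CYP3A4 Luciferin-IPA substrate (3uM final) for 3 hr at 37C, One-Glo added, luminescence read.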

Values without a mark were called inactive. Results filed as inconclusive are left out. Active and inactive are the calls of the source. Unless noted, calls follow the shape of the dose curve; as a rule, active = well fitted curve in the direction sought with a large enough effect in the repeat runs; inconclusive = weak or mixed curves; inactive = no such curve, though single readings can be large; an effect the other way counts as inactive or inconclusive.
% is scaled to controls: 0 for no effect and ±100 for the full control effect.

Sequence of Nuclear receptor subfamily 1 group I member 2 (Rattus norvegicus) (Q9R1A7 whole entry, looked up): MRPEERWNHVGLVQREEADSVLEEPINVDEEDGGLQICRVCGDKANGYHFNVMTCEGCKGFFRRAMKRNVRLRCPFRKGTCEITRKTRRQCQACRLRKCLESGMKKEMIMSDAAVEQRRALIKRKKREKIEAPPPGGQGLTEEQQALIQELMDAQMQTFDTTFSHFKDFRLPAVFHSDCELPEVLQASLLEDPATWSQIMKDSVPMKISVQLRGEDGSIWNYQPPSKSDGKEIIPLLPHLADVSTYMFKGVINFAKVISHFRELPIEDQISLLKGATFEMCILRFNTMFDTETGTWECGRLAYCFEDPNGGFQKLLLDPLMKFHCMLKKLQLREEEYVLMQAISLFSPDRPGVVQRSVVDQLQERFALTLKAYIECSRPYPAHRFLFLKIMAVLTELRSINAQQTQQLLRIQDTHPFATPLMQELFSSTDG
Sequence of Thyrotropin-releasing hormone receptor (Homo sapiens) (P34981 whole entry, looked up): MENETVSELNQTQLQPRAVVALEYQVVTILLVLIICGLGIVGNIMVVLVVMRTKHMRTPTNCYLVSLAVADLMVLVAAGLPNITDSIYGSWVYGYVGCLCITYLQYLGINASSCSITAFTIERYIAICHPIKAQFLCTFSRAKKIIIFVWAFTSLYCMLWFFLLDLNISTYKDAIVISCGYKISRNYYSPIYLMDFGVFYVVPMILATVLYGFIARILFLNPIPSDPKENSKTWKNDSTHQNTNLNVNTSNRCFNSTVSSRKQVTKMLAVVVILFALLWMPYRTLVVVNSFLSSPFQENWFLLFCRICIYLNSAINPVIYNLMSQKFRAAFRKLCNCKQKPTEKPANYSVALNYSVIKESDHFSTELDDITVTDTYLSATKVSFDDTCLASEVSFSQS
Sequence of Nuclear receptor subfamily 1 group I member 2 (Homo sapiens) (O75469 whole entry, looked up): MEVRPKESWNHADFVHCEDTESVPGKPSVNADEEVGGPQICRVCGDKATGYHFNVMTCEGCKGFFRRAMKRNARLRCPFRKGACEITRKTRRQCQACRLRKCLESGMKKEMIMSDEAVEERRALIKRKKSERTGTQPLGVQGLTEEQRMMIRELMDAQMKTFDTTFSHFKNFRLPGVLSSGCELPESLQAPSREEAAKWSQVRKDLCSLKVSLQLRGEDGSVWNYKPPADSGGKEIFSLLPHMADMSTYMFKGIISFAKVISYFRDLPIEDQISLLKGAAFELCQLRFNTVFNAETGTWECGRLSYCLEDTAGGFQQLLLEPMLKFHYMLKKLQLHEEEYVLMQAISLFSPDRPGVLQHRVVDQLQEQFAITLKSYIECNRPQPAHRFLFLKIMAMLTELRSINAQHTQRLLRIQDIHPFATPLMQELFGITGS

`O=Cc1ccc(Cl)c([N+](=O)[O-])c1`: the call in [1] was inactive. The Potency entry in experiment [2], in [4], in experiment [5] and in experiment [6] was “inactive” throughout. Besides, the Potency in [3] was 68.6 µM (active).

Consider `COc1cccc([C@H](O)C2CCN(CCc3ccc(F)cc3)CC2)c1OC`, for which the result in experiment [1] was inactive. Moreover, the Potency result in experiment [7], in [3], in experiment [4], in experiment [5] and in experiment [6] was “inactive” in each case.

As for `OCCCO`, the molecule was called inactive in experiment [1]. The Potency result in experiment [2], in [7], in experiment [4], in [5] and in experiment [6] was “inactive” in each case.

For `CCCCCCCCOCCCN`, the result in experiment [1] was inactive. For the same molecule, the Potency result in experiment [7], in experiment [3], in experiment [4], in [5] and in experiment [6] was “inactive” in each case.

For `CCC(C)C1N=C(C)C(C)S1` (stereo not given), the outcome in experiment [1] was inactive. The Potency entry in experiment [2], in experiment [7] and in [4] was “inactive” in each case. Further, the Potency in [6] is 34.4 µM (active).

Take `CCCCCCCCCCCCN1CCOCC1`: in [1], the molecule was classed as inactive. Also, the Potency entry in experiment [7], in experiment [3], in experiment [4], in [5] and in experiment [6] was “inactive” throughout.

With `CC(C)C/C=C(\C=O)c1ccccc1`, the call in [1] was inactive. For the same molecule, the Potency result in experiment [2], in experiment [7] and in [4] was “inactive” in each case. Further, the Potency in experiment [6] was 30.6 µM (active).

Regarding `C=CC(=O)NC(C)(C)C`, the result in experiment [1] was inactive. Moreover, the Potency entry in [2], in experiment [7], in experiment [4], in experiment [5] and in [6] was “inactive” each time.

Turning to `Clc1cc(Cl)c2c(c1)N=C1CCCCCN1C2`, the result in experiment [1] was inactive. Further, the Potency entry in [7], in experiment [3], in [4] and in experiment [5] was “inactive” in each case. Besides, in [6], the Potency is 29.8 µM (active).

Regarding `CCc1ccc(C(=O)C(C)CN2CCCCC2)cc1` (stereo not given), the call in experiment [1] was inactive. The Potency result in [2], in experiment [7], in experiment [4], in experiment [5] and in [9] was “inactive” each time. The max activation in experiment [8] was -6.71%.

In the case of `Cc1c(Cl)cccc1Nc1ccccc1C(=O)O`, the outcome in experiment [1] was inactive. Besides, the Potency entry in experiment [7], in experiment [3], in experiment [4] and in experiment [5] was “inactive” throughout.

`FC(F)(Cl)C(F)(Cl)Cl`: the result in experiment [1] was inactive. The Potency entry in experiment [2], in experiment [7], in experiment [4] and in experiment [6] was “inactive” throughout.

For the molecule `Clc1nc2ccccc2nc1Cl`, the call in experiment [1] was inactive. For the same molecule, the Potency entry in experiment [2], in experiment [7] and in experiment [4] was “inactive” throughout. Moreover, the Potency in [6] was 61.8 µM (active).

Take `O=C(O)c1ccncc1`: in experiment [1], the molecule was classed as inactive. For the same molecule, the Potency entry in experiment [7], in [3] and in [4] was “inactive” throughout.

For `CC(C)(C(=O)O)c1ccc(C(O)CCCN2CCC(C(O)(c3ccccc3)c3ccccc3)CC2)cc1` (stereo not given), the call in [1] was inactive. The Potency entry in experiment [2], in experiment [3], in [4] and in experiment [6] was “inactive” in each case.

On to `CCc1ccc2c(c1)C(=O)c1ccccc1C2=O`, for which the molecule was classed as inactive in experiment [1]. For the same molecule, the Potency entry in [2], in [7] and in experiment [4] was “inactive” in each case. The Potency in experiment [6] was 21.7 µM (active).

With `O=S(=O)(O)c1cc(Cl)c(Cl)cc1Cl`, the call in experiment [1] was inactive. In addition, the Potency result in experiment [7], in experiment [3], in [4], in experiment [5] and in [6] was “inactive” in each case.

Turning to `CCC(C(=O)O)c1ccc(N2Cc3ccccc3C2=O)cc1` (stereo not given), the result in [1] was inactive. Moreover, the Potency entry in experiment [2], in [7], in experiment [4] and in experiment [5] was “inactive” each time. Besides, the Potency in experiment [6] was 4.73 µM (active).

For `c1ccc(CN(Cc2ccccc2)Cc2ccccc2)cc1`, the result in experiment [1] was inactive. The Potency result in experiment [2], in [7] and in experiment [4] was “inactive” each time. In addition, in experiment [6], the Potency was 30.6 µM (active).

In the case of `C[C@]12CCC(=O)C=C1[C@@H]1C[C@@H]1[C@H]1[C@@H]3[C@@H]4C[C@@H]4[C@@]4(CCC(=O)O4)[C@@]3(C)CC[C@@H]12`, the molecule was called inactive in [1]. For the same molecule, the Potency entry in [2], in experiment [7], in experiment [4], in experiment [5] and in experiment [6] was “inactive” each time. In [10], the Potency was 11.2 µM (active).

Consider `CCCCCC1CCC(=O)O1` (stereo not given), for which the result in experiment [1] was inactive. For the same molecule, the Potency entry in [2], in experiment [7], in experiment [4], in experiment [5] and in experiment [6] was “inactive” each time.

In the case of `O=C(C1CCCCC1)N1CC(=O)N2CCCc3ccccc3C2C1` (stereo not given), the molecule was called inactive in experiment [1]. Further, the Potency entry in [2], in experiment [7], in experiment [4] and in [5] was “inactive” throughout. The Potency in experiment [6] is 7.5 µM (active).

Take `OCCOc1cccc(OCCO)c1`: in experiment [1], the outcome was inactive. The Potency entry in [2], in experiment [7], in experiment [4], in experiment [5] and in experiment [6] was “inactive” each time.

Consider `O=[N+]([O-])c1ccc(Cl)cc1Cl`, for which the outcome in experiment [1] was inactive. The Potency result in experiment [2], in experiment [7], in [4], in [5] and in [6] was “inactive” throughout.

With `CC[C@H](NC(C)C)[C@H](O)c1ccc(O)c2[nH]c(=O)ccc12`, the molecule was called inactive in [1]. The Potency entry in experiment [2], in experiment [7], in experiment [4], in experiment [6], in [10] and in experiment [9] was “inactive” each time. Also, in [8], the max activation is -3.27%.

`O=C(OCCN1CCOCC1)c1cccnc1Nc1cccc(C(F)(F)F)c1`: the outcome in experiment [1] was inactive. Besides, the Potency entry in [7], in experiment [3], in experiment [4] and in [5] was “inactive” throughout. Further, the Potency in [6] is 26.6 µM (active).

On to `O=C(Cl)c1ccc(F)c(Cl)c1`, for which the outcome in experiment [1] was inactive. Also, the Potency result in experiment [2], in experiment [7], in [4] and in experiment [6] was “inactive” throughout.

In the case of `O=C(O)COCC(=O)O`, the call in experiment [1] was inactive. Further, the Potency result in experiment [2], in [7], in experiment [4], in [5] and in [6] was “inactive” each time.

On to `CCCCCCCCCCCCSCCOCCO`, for which the outcome in experiment [1] was inactive. Moreover, the Potency entry in experiment [2], in experiment [7], in experiment [4], in experiment [5], in [10] and in experiment [9] was “inactive” each time. Moreover, the max activation in experiment [8] was -0.35%.

In the case of `O=C(O)c1cc(C(=O)O)cc([N+](=O)[O-])c1`, the molecule was called inactive in [1]. For the same molecule, the Potency entry in experiment [7], in experiment [3], in experiment [4], in experiment [5] and in experiment [6] was “inactive” in each case.

Regarding `Nc1ncnc2c1ncn2[C@@H]1O[C@H](CO)[C@@H](O)[C@H]1O`, the outcome in [1] was inactive. Moreover, the Potency result in experiment [7], in experiment [3], in [4] and in [5] was “inactive” each time.
